{"source": "PubChem BioAssay (EPA / NIEHS)", "key": {"[1]": {"biological_target": "human Opioid Receptor Mu (Opiate Mu), OPRM1 (gene 4988) (UniProt P35372)", "sequence (P35372 whole entry, looked up)": "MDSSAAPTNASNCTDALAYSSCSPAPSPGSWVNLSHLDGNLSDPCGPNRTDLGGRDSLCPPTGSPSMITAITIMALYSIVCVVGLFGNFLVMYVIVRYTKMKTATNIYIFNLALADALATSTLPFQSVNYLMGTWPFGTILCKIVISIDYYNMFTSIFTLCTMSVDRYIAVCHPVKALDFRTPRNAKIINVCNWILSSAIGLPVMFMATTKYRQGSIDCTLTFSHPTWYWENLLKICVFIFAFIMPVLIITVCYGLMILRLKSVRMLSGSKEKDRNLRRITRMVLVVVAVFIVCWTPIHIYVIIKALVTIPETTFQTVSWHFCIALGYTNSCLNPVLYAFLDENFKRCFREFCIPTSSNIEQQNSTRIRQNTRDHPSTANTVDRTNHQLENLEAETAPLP", "assay": "NVS_GPCR_hOpiate_mu: NovaScreen (NVS) G Protein-Coupled Receptor Assay for human Opioid Receptor Mu (Opiate Mu) (AID 2283290);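 further: hits lower bound tracer signal versus DMSO meaning displacement of the ligand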", "method_in_brief": "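Primary screen in duplicate at 25 uM, with actives followed in concentration series. CHO-derived receptor membranes, cell-free; bound radioligand read by scintillation counting after filtration at 2.5 h, decrease scored against DMSO.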"}, "[2]": {"biological_target": "rat Adrenergic Receptor, Alpha 2 (Adra2), Non-selective Binding, Adra2a (gene 25083) (UniProt P22909)", "sequence (P22909 whole entry, looked up)": "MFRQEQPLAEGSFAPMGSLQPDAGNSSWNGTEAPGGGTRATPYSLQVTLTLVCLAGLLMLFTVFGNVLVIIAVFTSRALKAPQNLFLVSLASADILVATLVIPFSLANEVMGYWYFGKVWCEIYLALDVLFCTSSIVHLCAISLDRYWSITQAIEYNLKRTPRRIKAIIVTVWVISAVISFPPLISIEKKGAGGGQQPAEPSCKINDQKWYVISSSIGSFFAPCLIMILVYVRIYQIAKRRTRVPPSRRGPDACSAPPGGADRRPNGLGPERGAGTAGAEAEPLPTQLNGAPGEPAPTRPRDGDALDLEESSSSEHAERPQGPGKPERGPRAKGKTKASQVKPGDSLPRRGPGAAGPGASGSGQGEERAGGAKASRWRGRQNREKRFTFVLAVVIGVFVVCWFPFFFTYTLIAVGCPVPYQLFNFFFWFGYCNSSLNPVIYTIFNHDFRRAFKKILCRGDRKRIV", "assay": "NVS_GPCR_rAdra2_NonSelective: NovaScreen (NVS) G Protein-Coupled Receptor Assay for rat Adrenergic Receptor, Alpha 2 (Adra2), Non-selective Binding (AID 2283299)", "method_in_brief": "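Filter-based scintillation counting of radioligand binding to rat cortical membrane receptors, measured 1.25 hours post-dosing; loss of signal versus DMSO indicates displacement. Initial single-concentration duplicate at 25 uM, then concentration series.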"}, "[3]": {"biological_target": "rat Serotonin Transporter (SERT), Slc6a4 (gene 25553) (UniProt P31652)", "sequence (P31652 whole entry, looked up)": "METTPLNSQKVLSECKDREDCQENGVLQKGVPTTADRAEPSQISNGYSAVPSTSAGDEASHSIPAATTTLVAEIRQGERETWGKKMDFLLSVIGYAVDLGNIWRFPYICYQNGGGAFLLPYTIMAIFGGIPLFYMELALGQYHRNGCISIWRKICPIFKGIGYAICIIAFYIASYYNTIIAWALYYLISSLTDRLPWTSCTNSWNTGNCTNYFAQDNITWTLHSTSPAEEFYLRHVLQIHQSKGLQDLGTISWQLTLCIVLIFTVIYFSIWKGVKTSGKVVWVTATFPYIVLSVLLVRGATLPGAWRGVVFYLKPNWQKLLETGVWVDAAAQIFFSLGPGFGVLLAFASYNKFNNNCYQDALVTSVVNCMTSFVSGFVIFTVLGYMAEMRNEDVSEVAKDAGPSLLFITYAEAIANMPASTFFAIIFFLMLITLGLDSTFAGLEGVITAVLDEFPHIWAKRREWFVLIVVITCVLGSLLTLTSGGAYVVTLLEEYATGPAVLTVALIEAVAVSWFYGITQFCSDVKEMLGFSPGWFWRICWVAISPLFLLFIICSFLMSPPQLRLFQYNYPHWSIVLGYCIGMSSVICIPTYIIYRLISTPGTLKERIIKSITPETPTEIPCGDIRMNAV", "assay": "NVS_TR_rSERT: NovaScreen (NVS) Transporter Assay for rat Serotonin Transporter (SERT) (AID 2283375)", "method_in_brief": "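Using rat forebrain membrane SERT, test chemicals compete with a radioligand for 1 hour, and bound counts are taken by filter-based scintillation. Screening starts at 25 uM in duplicate, followed by concentration series for actives.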"}, "[4]": {"system": "guinea pig Dopamine Transporter (DAT), gene 100714898", "assay": "NVS_TR_gDAT: NovaScreen (NVS) Transporter Assay for guinea pig Dopamine Transporter (DAT) (AID 2283369)", "method_in_brief": "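Primary pass: duplicate wells at 25 uM, threshold e.g. 30% inhibition. Follow-up: singleton concentration-response, highest 50 uM. Radioligand binding on guinea pig striatal membranes, 2 h, filtration scintillation detection.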"}, "[5]": {"assay": "CEETOX_H295R_11DCORT_noMTC: CeeTox H295R High-throughput Steroidogenesis Assay for 11-Deoxycortisol (11DCORT), maximum tolerated concentration (MTC) filtered results only (AID 2283911; active means hit-call score of the fitted dose curve at least 0.9, where 1 is the maximum; inactive means score below 0.9)", "details": "actives raise or lower the signal", "method_in_brief": "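Forskolin-primed (10 uM, 48 h) H295R adrenal cells are dosed for 48 h at 0.1% DMSO; medium 11-deoxycortisol is quantified by LC-MS/MS against a 7-point standard curve, with activity fitted in both directions versus DMSO.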"}, "[6]": {"assay": "CEETOX_H295R_OHPREG_noMTC: CeeTox H295R High-throughput Steroidogenesis Assay for OH-Pregnenolone (OHPREG), maximum tolerated concentration (MTC) filtered results only (AID 2283912; active means hit-call score of the fitted dose curve at least 0.9, where 1 is the maximum; inactive means score below 0.9)", "details": "actives raise or lower the signal", "method_in_brief": "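Medium 17alpha-hydroxypregnenolone quantified by reverse-phase HPLC-MS/MS after 48 h chemical exposure of forskolin-prestimulated (10 uM, 48 h) H295R, 0.1% DMSO final. Fitting bidirectional relative to DMSO; no maximum-tolerated-concentration filtering applied.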"}, "[7]": {"assay": "CEETOX_H295R_OHPROG_noMTC: CeeTox H295R High-throughput Steroidogenesis Assay for OH-Progesterone (OHPROG), maximum tolerated concentration (MTC) filtered results only (AID 2283914; active means hit-call score of the fitted dose curve at least 0.9, where 1 is the maximum; inactive means score below 0.9)", "details": "actives raise or lower the signal", "method_in_brief": "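After 48 h forskolin (10 uM) prestimulation, H295R adrenal cells received test chemical in 0.1% DMSO for 48 h. Medium 17alpha-hydroxyprogesterone was MTBE-extracted and measured by HPLC-MS/MS; gain or loss relative to DMSO, no MTT-based MTC filtering.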"}, "[8]": {"assay": "CEETOX_H295R_CORTISOL_noMTC: CeeTox H295R High-throughput Steroidogenesis Assay for Cortisol, maximum tolerated concentration (MTC) filtered results only (AID 2283916; active means hit-call score of the fitted dose curve at least 0.9, where 1 is the maximum; inactive means score below 0.9)", "details": "actives raise or lower the signal", "method_in_brief": "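Cortisol secretion measured by LC-MS/MS after 48 h chemical treatment (final 0.1% DMSO) of forskolin-primed (10 uM, 48 h) H295R cells; gain or loss fitted relative to DMSO, without maximum-tolerated-concentration filtering.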"}, "[9]": {"assay": "CEETOX_H295R_CORTIC_noMTC: CeeTox H295R High-throughput Steroidogenesis Assay for Corticosterone (CORTIC), maximum tolerated concentration (MTC) filtered results only (AID 2283917; active means hit-call score of the fitted dose curve at least 0.9, where 1 is the maximum; inactive means score below 0.9)", "details": "actives raise or lower the signal", "method_in_brief": "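Human adrenal H295R cells were prestimulated 48 h with 10 uM forskolin, then exposed 48 h to chemical in 0.1% DMSO. Medium corticosterone was MTBE-extracted and quantified by HPLC-MS/MS; bidirectional fits versus DMSO, concentrations not MTC-filtered.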"}, "[10]": {"assay": "CEETOX_H295R_DOC_noMTC: CeeTox H295R High-throughput Steroidogenesis Assay for DOC, maximum tolerated concentration (MTC) filtered results only (AID 2283918; active means hit-call score of the fitted dose curve at least 0.9, where 1 is the maximum; inactive means score below 0.9)", "details": "actives raise or lower the signal", "method_in_brief": "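11-Deoxycorticosterone secreted by human adrenal H295R cells quantified by HPLC-MS/MS after 48 h chemical exposure (0.1% DMSO), following 48 h 10 uM forskolin prestimulation. Concentrations not filtered by MTT-derived MTC; bidirectional fitting.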"}, "[11]": {"assay": "CEETOX_H295R_PROG_noMTC: CeeTox H295R High-throughput Steroidogenesis Assay for Progesterone (PROG), maximum tolerated concentration (MTC) filtered results only (AID 2283920; active means hit-call score of the fitted dose curve at least 0.9, where 1 is the maximum; inactive means score below 0.9)", "details": "actives raise or lower the signal", "method_in_brief": "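Progesterone secreted into medium was measured by HPLC-MS/MS after MTBE extraction, following 48 h chemical exposure (0.1% DMSO) of forskolin-prestimulated (10 uM, 48 h) H295R adrenal cells. Gain or loss fitted against DMSO; no MTC filtering.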"}, "[12]": {"biological_target": "human Beta-secretase (BACE), BACE1 (gene 23621) (UniProt P56817)", "sequence (P56817 whole entry, looked up)": "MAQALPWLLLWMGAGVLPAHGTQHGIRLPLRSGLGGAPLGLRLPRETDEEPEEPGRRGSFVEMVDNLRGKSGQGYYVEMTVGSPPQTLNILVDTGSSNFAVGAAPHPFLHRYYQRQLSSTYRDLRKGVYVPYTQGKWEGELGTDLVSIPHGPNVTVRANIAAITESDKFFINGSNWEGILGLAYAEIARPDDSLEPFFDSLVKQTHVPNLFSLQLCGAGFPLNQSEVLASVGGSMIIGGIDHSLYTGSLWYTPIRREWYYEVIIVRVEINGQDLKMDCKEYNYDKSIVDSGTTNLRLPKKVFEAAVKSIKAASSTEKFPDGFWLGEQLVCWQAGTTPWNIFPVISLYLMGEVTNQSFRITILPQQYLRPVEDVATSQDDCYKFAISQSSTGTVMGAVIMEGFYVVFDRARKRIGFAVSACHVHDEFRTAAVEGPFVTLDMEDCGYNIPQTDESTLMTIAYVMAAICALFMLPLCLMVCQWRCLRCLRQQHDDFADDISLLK", "assay": "NVS_ENZ_hBACE: NovaScreen (NVS) Enzymatic Assay for human Beta-secretase (BACE) (AID 2283140);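 further: hits are inhibitors that reduce fluorescent substrate signal versus DMSO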", "method_in_brief": "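Enzyme activity of SF9-produced BACE1 is measured cell-free by fluorescence, 1 hour post dosing, normalised to DMSO. Screening used 25 uM in duplicate, with concentration-response follow-up for actives.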"}, "[13]": {"assay": "UKN5_HCS_SBAD2_cell_viability: Viability Assessment in the University of Konstanz (UKN) Leist Lab Neurite Outgrowth Assay in human iPSC-derived immature Dorsal Root Ganglia Neurons (UKN5) (AID 2284056; active means hit-call score of the fitted dose curve at least 0.9, where 1 is the maximum; inactive means score below 0.9)", "method_in_brief": "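iPSC-derived immature peripheral neurons (SBAD2) seeded on Matrigel with CHIR99021, SU5402 and DAPT, dosed 1 h later for 24 h. Viability from Hoechst H-33342 and calcein-AM live staining, high-content imaging; bidirectional fit versus DMSO.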"}, "[14]": {"assay": "UKN5_HCS_SBAD2_neurite_outgrowth: University of Konstanz (UKN) Leist Lab Neurite Outgrowth Assay in human iPSC-derived immature Dorsal Root Ganglia Neurons (UKN5) (AID 2284070; active means hit-call score of the fitted dose curve at least 0.9, where 1 is the maximum; inactive means score below 0.9)", "details": "actives raise or lower the signal", "method_in_brief": "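Neurite outgrowth is quantified as calcein-AM-labelled neurite area in human iPSC-derived peripheral neurons treated for 24 h, starting 1 h after plating in medium with CHIR99021 (1.5 uM), SU5402 (5 uM) and DAPT (5 uM).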"}, "[15]": {"assay": "CCTE_Shafer_MEA_dev_bursting_electrodes_number: CCTE's Neural Network Formation Assay for Number of Bursting Electrodes, Shafer Lab (AID 2284043)", "method_in_brief": "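Number of electrodes reaching ≥1 burst every 2 min was recorded at DIV 5, 7, 9 and 12 and collapsed as trapezoidal area under the curve. Cultures were rat cortical neurons on MEA plates, dosed continuously from plating with medium and treatment refreshed on DIV 5 and 9.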"}, "[16]": {"assay": "CCTE_Shafer_MEA_acute_AB: CCTE's Alamar Blue Assay for Cytotoxicity in the Neural Acute Assay, Shafer Lab (AID 2284069)", "method_in_brief": "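Resazurin reduction (CellTiter Blue, 1:6 in fresh medium) read at ex 544/em 590 nm marks viability loss relative to DMSO. Cells: primary rat cortical neuron networks on microelectrode arrays, treated after baseline recording at 13 or 15 days in vitro.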"}, "[17]": {"assay": "CCTE_Shafer_MEA_dev_AB: CCTE's Alamar Blue Assay for Cytotoxicity in the Neural Network Formation Assay, Shafer Lab (AID 2284083)", "method_in_brief": "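Resazurin fluorescence, relative to DMSO, gauges viability after twelve days of exposure that began at plating of rat cortical neurons (1.5 x 10^5 cells/well, 48-well MEA); treatment renewed with full medium exchange on DIV 5 and 9.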"}, "[18]": {"assay": "CCTE_Mundy_HCI_hNP1_CellTiter: CCTE's Cell Titer-Glo 2 Assay in human neuroprogenitor cells for Viability, Mundy Lab (AID 2284241)", "method_in_brief": "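Human neural progenitor cells (hNP1, WA09-derived) were plated on poly-L-ornithine/laminin and grown 40 to 44 hours at 37 °C, 5% CO2 before chemical addition. Twenty-four hours later, ATP was measured by CellTiter-Glo luminescence; loss of signal versus DMSO indicates reduced viability.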"}, "[19]": {"assay": "IUF_NPC5_oligodendrocyte_differentiation_120hr: Leibniz Research Institute for Environmental Medicine (IUF) 120-hour Oligodendrocyte Differentiation Assay (NPC5) (AID 2284304);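 further: primary human fetal neural progenitor spheres plated to migrate and differentiate; share of O4-positive cells among Hoechst nuclei found by CNN image analysis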", "method_in_brief": "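After plating on poly-D-lysine/laminin, fetal-derived hNPC spheres differentiated for 120 h at 37C in compound-containing N2 medium, refreshed by half on day 3. O4 immunostaining over Hoechst nuclei in the migration zone gave oligodendrocyte percentage relative to DMSO.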"}, "[20]": {"assay": "CCTE_Mundy_HCI_iCellGluta_NOG_NeuriteLength: CCTE's Neurite Outgrowth Assay in iCellGluta cells for Neurite Length, Mundy Lab (AID 2284318)", "method_in_brief": "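Automated high-content imaging of betaIII-tubulin (Alexa Fluor-488) and Hoechst-stained cells gave neurite length, normalized to the DMSO baseline.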"}}, "note": "Records with an inconclusive call do not appear. The source made the active and inactive calls. How the source made its calls, unless noted: active means hit-call score of the fitted dose curve at least 0.9, where 1 is the maximum; inconclusive means response in the unintended direction; inactive means score below 0.9.", "data": [{"smiles": "CC[N+](CC)(CC(=O)Nc1c(C)cccc1C)Cc1ccccc1", "values": [{"measurement": "outcome", "setting": "[1]", "result": "inactive"}, {"measurement": "AC50", "setting": "[2]", "result": "18.7 µM (active)"}, {"measurement": "outcome", "setting": "[3]", "result": "inactive"}]}, {"smiles": "O=C(C(=O)c1ccccc1)c1ccccc1", "values": [{"measurement": "AC50", "setting": "[4]", "result": "3.77 µM (active)"}]}, {"smiles": "O=C(O)c1ccccc1C(=O)O", "values": [{"measurement": "outcome", "setting": "[5]", "result": "inactive"}, {"measurement": "outcome", "setting": "[6]", "result": "inactive"}, {"measurement": "outcome", "setting": "[7]", "result": "inactive"}, {"measurement": "outcome", "setting": "[8]", "result": "inactive"}, {"measurement": "outcome", "setting": "[9]", "result": "inactive"}, {"measurement": "outcome", "setting": "[10]", "result": "inactive"}, {"measurement": "outcome", "setting": "[11]", "result": "inactive"}]}, {"smiles": "CCCCCCCCCC/C=C/C1CC(=O)OC1=O", "note": "(stereo not given)", "values": [{"measurement": "AC50", "setting": "[12]", "result": "45.4 µM (active)"}]}, {"smiles": "Oc1cccc2ccccc12", "values": [{"measurement": "outcome", "setting": "[13]", "result": "inactive"}, {"measurement": "outcome", "setting": "[14]", "result": "inactive"}]}, {"smiles": "NC(N)=Nc1nc(CSCCC(N)=NS(N)(=O)=O)cs1", "values": [{"measurement": "outcome", "setting": "[15]", "result": "inactive"}, {"measurement": "outcome", "setting": "[16]", "result": "inactive"}, {"measurement": "outcome", "setting": "[17]", "result": "inactive"}, {"measurement": "outcome", "setting": "[18]", "result": "inactive"}, {"measurement": "outcome", "setting": "[19]", "result": "inactive"}, {"measurement": "outcome", "setting": "[20]", "result": "inactive"}]}, {"smiles": "CC(C)CC(=O)CC(C)CC(C)C", "note": "(stereo not given)", "values": [{"measurement": "outcome", "setting": "[12]", "result": "inactive"}]}, {"smiles": "CCCCCCCCCCCCCCCCCC[N+](C)(C)C", "values": [{"measurement": "AC50", "setting": "[1]", "result": "3.4 µM (active)"}]}, {"smiles": "Sc1nc2ccccc2s1", "values": [{"measurement": "outcome", "setting": "[5]", "result": "inactive"}, {"measurement": "outcome", "setting": "[6]", "result": "inactive"}, {"measurement": "outcome", "setting": "[7]", "result": "inactive"}, {"measurement": "outcome", "setting": "[8]", "result": "inactive"}, {"measurement": "outcome", "setting": "[9]", "result": "inactive"}, {"measurement": "outcome", "setting": "[10]", "result": "inactive"}, {"measurement": "outcome", "setting": "[11]", "result": "inactive"}]}, {"smiles": "CC1(C)S[C@@H]2[C@H](NC(=O)[C@H](N)c3ccccc3)C(=O)N2[C@H]1C(=O)O", "values": [{"measurement": "outcome", "setting": "[13]", "result": "inactive"}, {"measurement": "outcome", "setting": "[14]", "result": "inactive"}]}, {"smiles": "CN(C)CCC(c1ccc(Cl)cc1)c1ccccn1", "note": "(stereo not given)", "values": [{"measurement": "AC50", "setting": "[2]", "result": "13.9 µM (active)"}, {"measurement": "AC50", "setting": "[4]", "result": "3.05 µM (active)"}, {"measurement": "AC50", "setting": "[3]", "result": "2.95 µM (active)"}, {"measurement": "outcome", "setting": "[15]", "result": "inactive"}, {"measurement": "outcome", "setting": "[16]", "result": "inactive"}, {"measurement": "outcome", "setting": "[17]", "result": "inactive"}, {"measurement": "outcome", "setting": "[18]", "result": "inactive"}, {"measurement": "outcome", "setting": "[19]", "result": "inactive"}, {"measurement": "outcome", "setting": "[20]", "result": "inactive"}]}]}
